Test results reported in PubChem BioAssay AID977607 (Broad Institute, 2014).
The campaign covered roughly 1,500 compounds. About 460 (31%) were called active. About 1% were inconclusive and are not listed.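 The calls were made as follows: active = curve reaches 40% activation over neutral controls at an AC40 no higher than the top valid tested concentration; inconclusive = no clear call, values can overlap the other calls; inactive = signal moving opposite to the expected increase, and the rest.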 Not all results are given here. Results with a measured potency or affinity are listed apart.

Assay: activators of glucose-dependent insulin secretion, dose response, cell-based, INS-1E, Gaussia luciferase, luminescence, cherry-pick, set 2 (AID 977607);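 also: 0% = median of the plate neutral control wells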
Settings: INS-1E GLuc insulin secretion reporter, 2-3 h, active compounds read high; at 35 µM, 100% = signal doubled over neutral wells unless noted

Max activation, inactive:
COc1cc(OC)c(OC)cc1CCC(C)NC(=O)Cc1ccccc1 (configuration not stated) 27.7% [at 0.005 µM, 100% = signal doubled over neutral wells]
CCOc1ncccc1C(=O)NC(C)CCc1ccccc1 (configuration not stated) 29.7%
C[C@H]1CN=C(N(C)C)N1CC1CCCC1 -12% [at 0.015 µM, 100% = signal doubled over neutral wells]
Cc1ccc(C(=O)N2CCN3C(=O)c4ccccc4C23c2ccccc2)cc1 (configuration not stated) -24.9%
C=CCn1c(SCc2ccccc2)nc2c1c(=O)[nH]c(=O)n2C -13.1% [at 0.015 µM, 100% = signal doubled over neutral wells]
CN(Cc1ccccc1)c1nc2c(c(=O)[nH]c(=O)n2C)n1Cc1ccccc1 14.1% [at 11 µM, 100% = signal doubled over neutral wells]
CCCCCCn1c(SCC(C)C)nc2c1c(=O)[nH]c(=O)n2C 12.8%
Cn1c(=O)[nH]c(=O)c2c1nc(NC1CCCC1)n2Cc1ccccc1 -12.1% [at 0.0016 µM, 100% = signal doubled over neutral wells]
O=C(O)C(Cc1ccc(O)cc1)N1C(=O)c2ccccc2C1=O (configuration not stated) -22% [at 0.046 µM, 100% = signal doubled over neutral wells]
CCOc1ccc2oc(C(=O)N(C)CCc3ccc(OC)c(OC)c3)c(C)c2c1 47.7%
COc1ccc(CCN(C)C(=O)Cn2c(=O)oc3ccccc32)cc1OC -16.4%
Cc1ccc(Nc2ncnc3sccc23)c(C)c1 -16% [at 0.015 µM, 100% = signal doubled over neutral wells]
CCCCc1c(-c2ccccc2OC)ncn1C(C)c1ccccc1 (configuration not stated) 37.1%
CCCCc1c(-c2ccccc2OC)ncn1Cc1ccc(C)cc1 -22.3% [at 11 µM, 100% = signal doubled over neutral wells]
COc1ccc(CCN2C(=O)CC(Cc3ccccc3)C2=O)cc1OC (configuration not stated) -9.21% [at 0.046 µM, 100% = signal doubled over neutral wells]
CCOc1cc(C2C3=C(CC(C)(C)CC3=O)Nc3n[nH]c(C)c32)ccc1O (configuration not stated) -17.9% [at 0.015 µM, 100% = signal doubled over neutral wells]
c1csc(-c2nc(NCC3CCCO3)c3ccccc3n2)c1 (configuration not stated) 39.8% [at 11 µM, 100% = signal doubled over neutral wells]
Cn1nnnc1Sc1ncnc2scc(-c3ccc(F)cc3)c12 -12.9% [at 0.42 µM, 100% = signal doubled over neutral wells]
COc1ccc(C[C@H]2CN3C(=NC[C@@H]3Cc3ccccc3)N2CCNC(=O)CCC2CCCCC2)cc1 62.1%
NC1=NC[C@H](Cc2ccccc2)N1CCCCC1CCCCC1 -33.4% [at 11 µM, 100% = signal doubled over neutral wells]
Cc1cc(NS(=O)(=O)c2ccc(NC(=O)C(C)Oc3ccccc3Cl)cc2)no1 (configuration not stated) -22.4% [at 0.015 µM, 100% = signal doubled over neutral wells]
CCOc1ccccc1CNC(c1ccccc1)c1ccccc1 -22.9% [at 11 µM, 100% = signal doubled over neutral wells]
C/C(=N\NC(=O)CO/N=C(\C)c1cccs1)c1ccc(N)cc1 -25.9%
O=C(Nc1ncn[nH]1)c1ccc(Cl)c(Cl)c1 -14.6% [at 0.135 µM, 100% = signal doubled over neutral wells]
COc1cc2ccc(C(C)=NNC(N)=S)cc2cc1OC -23.9% [at 0.135 µM, 100% = signal doubled over neutral wells]
CC(C)CCN1C(=O)CSCC1(C)C(=O)NC(C)C (configuration not stated) -10.4%
Cc1cccn2cc(CNS(=O)(=O)c3ccc4ccccc4c3)nc12 34% [at 3.8 µM, 100% = signal doubled over neutral wells]
COCCn1c(=S)[nH]c2sc3c(c2c1=O)CCCC3 -29.9% [at 11 µM, 100% = signal doubled over neutral wells]
COc1cc(CN2CCC(n3nccc3NC(=O)C3CCOC3)CC2)ccc1F (configuration not stated) -11.8%
COc1ccccc1-n1cnc2sc(C)c(C)c2c1=O 29.4% [at 11 µM, 100% = signal doubled over neutral wells]
COc1ccc(C(=O)OCC(=O)NC(=O)NC2CCCC2)cc1OC -7.36% [at 0.005 µM, 100% = signal doubled over neutral wells]
COc1ccc(S(=O)(=O)NC2CCCCC2)cc1C 14.2% [at 3.8 µM, 100% = signal doubled over neutral wells]
COc1ccc(C2N(c3ccccc3)C(=O)C2(F)F)cc1OC (configuration not stated) -13.7%
CCSc1nnc2ccc(-c3ccc(C)cc3)nn12 18.5% [at 0.015 µM, 100% = signal doubled over neutral wells]
O=C(COc1ccccc1)Nc1ccccc1C(=O)NC1CC1 -11.7% [at 0.046 µM, 100% = signal doubled over neutral wells]
O=C(CC(c1ccccc1)c1ccco1)N1CCOCC1 (configuration not stated) 18.9% [at 1.2 µM, 100% = signal doubled over neutral wells]
CC(=O)c1c(O)c2cccc3c2n(c1=O)CCC3 -22.5% [at 0.046 µM, 100% = signal doubled over neutral wells]
Cc1ccccc1S(=O)(=O)N1CC(=O)N2[C@@H](CO)[C@H](c3ccc(C#CCC4CCCC4)cc3)[C@@H]2C1 276% [at 35 µM]
CCC(=O)Nc1cc(C(C)(C)C)ccc1C(C)=O -23.6% [at 0.135 µM, 100% = signal doubled over neutral wells]
O=C(c1cccs1)N(Cc1ccccn1)Cc1ccco1 -16.4% [at 0.015 µM, 100% = signal doubled over neutral wells]
CN1CCN(c2ccc(CNC(=O)C3(C)Cc4c(-c5ccccc5)ccnc4O3)cc2)CC1 (configuration not stated) -21.2% [at 0.005 µM, 100% = signal doubled over neutral wells]
CNC(=O)c1[nH]nc2c1CCc1cc(OC)ccc1-2 -16.9% [at 0.005 µM, 100% = signal doubled over neutral wells]
COc1ccc2c(c1)CCc1cc(C(=O)O)sc1-2 -25.3% [at 0.135 µM, 100% = signal doubled over neutral wells]
Cc1cc(C)nc(NC(N)=NCCc2c[nH]c3ccccc23)n1 -23.4% [at 0.046 µM, 100% = signal doubled over neutral wells]
COc1cc(C(F)(F)F)c(C(=O)NCc2cccc(Cl)c2)cn1 -11.8%
CCN(CC)CCCN=C1N[C@@H](c2ccccc2)C(C(=O)OC)=C(C)N1CC -23.5% [at 3.8 µM, 100% = signal doubled over neutral wells]
COC(=O)C1=C(C)N(Cc2ccc(C(F)(F)F)cc2)C(=NCC2CC2)NC1c1ccccc1 (configuration not stated) -21% [at 3.8 µM, 100% = signal doubled over neutral wells]
CCCCN(Cc1nc2ccccc2c(=O)[nH]1)C(=O)c1nn(C)c(=O)c2ccccc12 -30.4% [at 0.0016 µM, 100% = signal doubled over neutral wells]
Clc1cc(NC2CCCCC2)ncn1 -22.5% [at 11 µM, 100% = signal doubled over neutral wells]
CC(C)c1cc(C(C)C)n2nc(N)nc2n1 24.3%
COCCOC(=O)C1=C(C)NC(=O)N(C(C)=O)C1c1ccc(Cl)cc1 (configuration not stated) -26.3% [at 3.8 µM, 100% = signal doubled over neutral wells]
NC1=NC(=O)C(Cc2ccc(F)cc2)S1 (configuration not stated) -13% [at 0.015 µM, 100% = signal doubled over neutral wells]
CCCNC(=O)C1(C)CCN(C(=O)c2cccc(C(F)(F)F)c2)C1 (configuration not stated) -15.8% [at 0.135 µM, 100% = signal doubled over neutral wells]
O=C(c1ccccc1F)N1CCCC(N2CCN(Cc3ccc4c(c3)OCO4)CC2)C1 (configuration not stated) -12.4% [at 0.0016 µM, 100% = signal doubled over neutral wells]
CCCCc1nnc2c(N(C)S(=O)(=O)c3ccccc3)nc3ccccc3n12 -17.8% [at 0.015 µM, 100% = signal doubled over neutral wells]
Cc1cccc(N2CCN(C(=O)c3cccn4c(=O)c5c(C)c(C)sc5nc34)CC2)c1C -13.3% [at 0.046 µM, 100% = signal doubled over neutral wells]
COC(=O)C1CCN(c2cc(Cl)nc(N)n2)CC1 30.9%
